GoLoco inh red = inhibitors of human Gai1-RGS12 GoLoco interaction (red fluorophore); P63096; Gai1:RGS12 GoLoco peptide FP, rhodamine, 10 min; Potency, µM (highest dose often 61.6 µM), without a hit: top-dose activity, negative = inhibition, hits mostly inhibitors; 230,000 compounds, 0.44% hits; active means well fitted inhibition curve with a large enough effect, not every such curve was filed as active; inactive means no such curve, though single readings can be large or run the other way; further: potency means the concentration at half of the fitted maximal effect; nearly all actives have a fitted effect of over 30% in size
Target sequence (P63096 whole entry, looked up): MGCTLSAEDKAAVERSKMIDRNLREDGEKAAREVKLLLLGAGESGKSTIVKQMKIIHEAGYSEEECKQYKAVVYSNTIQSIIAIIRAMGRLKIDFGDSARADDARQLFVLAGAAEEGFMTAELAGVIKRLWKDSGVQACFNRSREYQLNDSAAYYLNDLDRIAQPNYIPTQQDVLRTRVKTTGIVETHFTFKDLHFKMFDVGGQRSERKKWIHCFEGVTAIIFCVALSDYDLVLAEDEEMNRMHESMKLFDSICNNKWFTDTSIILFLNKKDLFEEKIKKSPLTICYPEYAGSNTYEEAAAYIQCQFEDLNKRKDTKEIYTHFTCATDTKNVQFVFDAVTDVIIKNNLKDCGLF
FBPA coupling cs = inhibits coupling enzyme system, counter-screen for aldolase hits. 290,000 compounds, 0.67% hits. activity change, negative = inhibition, % at 58.2 µM, hits read low. coupling enzyme system counterscreen, AmpLite Red fluorescence; in the data active means activity change below about -30%
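Fluorescence at 525 nm excitation and 598 nm emission measured inhibition of the coupled detection system without aldolase. Compounds (at 57.5 uM final) were preincubated 10 min at room temperature with coupling enzyme reagent before a 20 min substrate/AmpLite Red step.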
TR SRC2 fluor cs = alters Texas Red total fluorescence, flagging assay interference; 280,000 compounds, 0.29% hits; TRb/SRC2 Texas Red total fluorescence interference; AID 1479; Potency, µM (series often up to 106 µM), inactives show top-dose fluorescence change, negative = quenching; active means well fitted curve in either direction with a large enough effect; inconclusive means small, poorly fitted or top-dose-only effect; further: potency means the concentration at half of the fitted maximal effect
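Human TRb ligand-binding domain at 0.6 uM with 20 nM Texas Red SRC2 peptide in Tris buffer containing 1 uM T3 and 5% DMSO, incubated with compound 5 h at ambient temperature. Total fluorescence (555/632 nm) calculated as parallel + 2 × perpendicular.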
TRb SRC2 PPI = disrupts binding of human TR beta to SRC2. Potency, µM (titrated, usually from 106 µM), for the others: at the top dose activity change, negative = inhibition, usual class: inhibitors. 280,000 compounds, 0.065% hits. TRbeta-SRC2 peptide binding, fluorescence polarization; receptor liganded with 1 µM T3. P10828; active means well fitted inhibition curve with a large enough effect; inconclusive means small, poorly fitted or top-dose-only effect, or effect the other way;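 further: potency means the concentration at half of the fitted maximal effect; plate controls were bound peptide for no effect and peptide without receptor for full effect; nearly all actives have a fitted effect of over 50% in size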
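A fluorescence polarization screen tested compounds at multiple concentrations against complex formation between 0.6 uM TRb ligand-binding domain and 20 nM Texas Red SRC2 peptide, with 1 uM T3 present; readout after 5 hr.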
* = called active by the depositor; ? = inconclusive; / = no result shown; ! = not confirmed by another sample; [ ] = dose if it differs, or a comment. An excerpt weighted towards active compounds, which were near 0.93% of everything screened. Unless noted, on the % scale 0 is the no-effect control and ±100 the full control effect.

SMILES | GoLoco inh red | FBPA coupling cs | TR SRC2 fluor cs | TRb SRC2 PPI
O=C(CN1CCCCC1)N1CCCc2ccccc21 | -2% | 0 | 0% | 11%
COCCNC(=O)c1c(N)n(-c2cccc(C)c2)c2nc3ccccc3nc12 | 11% | -38* | -2% | -19%
Cc1ccc(C)c(S(=O)(=O)/N=C2\C=C(NS(=O)(=O)c3ccccc3)C(=O)c3ccccc32)c1 | / | -50* | / | /
Cc1c(CCO)c(=O)n(-c2ccccc2)n1S(=O)(=O)c1c(Cl)cc(Cl)cc1Cl | -2% | -39* | -1% | -6%
COc1ccc(CNC(=O)COC(=O)Cc2ccc(Cl)cc2Cl)cc1 | -7% | -1 | 35µM*[quencher] | ?
CC1=CC(=O)CC(C)(C)C1 | / | / | -3%[201 µM] | -2%[201 µM]
CC(=O)Nc1sc(/C(C#N)=C/c2ccc(Cl)c(Cl)c2)nc1-c1ccc(C)cc1 | 153% | -44* | -6% | -6%
O=c1oc(=O)c2cc3c(=O)oc(=O)c3cc12 | / | / | 0%[201 µM] | 10%[201 µM]
CCOC(=O)c1ccccc1NC(=O)CSc1nccn1Cc1ccco1 | / | / | -6% | -6%
Cc1cc2c(NC(=O)Nc3ccc(F)cc3)cccc2nn1 | 1% | -31* | 16% | -23%
Cc1ccc(NC(=O)CSc2nnc(-c3cccnc3)s2)cc1 | -2% | -1 | 0.32µM*[quencher] | ?
CN1/C(=C\C=C2/SC(=S)N(CC(=O)O)C2=O)C(C)(C)c2ccccc21 | -144% | -13 | 45µM*[fluorescent] | ?
CCCS(=O)(=O)N1CC(=O)N(c2ccc(Cl)cc2)C(C)(C(=O)NC2CCCC2)C1 (configuration not stated) | / | / | 3% | -3%
O=C(Cc1ccc(NC(=O)N2CCCCc3ccccc32)cc1)Nc1ccccc1Br | / | / | ? | 1%
Cc1nnc(NN)n(N)c1=O | 8.9µM* | -1 | -1% | -2%
COc1ccc(NC(=O)c2cc(S(=O)(=O)N(Cc3ccccc3)c3ccccc3)ccc2Cl)cn1 | 152% | -44* | -3% | -3%
Cc1ccc(C(=O)c2c(N)c(C(=O)Nc3cccc(C(F)(F)F)c3)c3ccccn23)cc1 | / | / | -2% | -9%
N#C/C(=C\c1ccc(OCc2ccc(Cl)cc2Cl)cc1)c1nc2ccccc2[nH]1 | / | / | 282µM*[quencher] | -26%[53 µM]
Cc1csc(NC(=O)c2cc(C)nc3ccccc23)n1 | 4% | 1 | -3% | -13%
O=[N+]([O-])c1cc(Cl)ccc1N1CCCC1 | 10% | 2 | -2% | 0%
C[N+]1(CC(O)COCC2COc3ccccc3O2)CCOCC1 (configuration not stated) | 2µM* | 3 | 4% | -8%
COC(=O)c1cc(=O)c(O)c2c(O)c(O)ccc2c1 | 2.8µM* | -31* | ? | -2%
CCc1nn(-c2ccccc2)c2nc(-c3ccc(O)cc3)c3cc(OC)c(OC)cc3c12 | / | / | 5% | -4%
Cc1ccc(-c2nnc(SCC(=O)NCC3CCCO3)n2C)cc1 (configuration not stated) | 11% | 3 | -1% | -3%
Cc1ccc(S(=O)(=O)Oc2cccc(/C=N/n3cnnc3)c2)cc1 | -7% | -21 | 1% | -7%
SMILES | GoLoco inh red | FBPA coupling cs | TR SRC2 fluor cs | TRb SRC2 PPI
COc1ccc(/C=N/Nc2nnc(C)n2N)cc1OC | 11% | -40* | -2% | 0%
CC(N=Cc1cccc(O)c1O)c1ccccc1 (configuration not stated) | 61% | -39* | -19% | -20%
Cc1cccc(S(=O)(=O)Nc2ccc(C)c3c2OC(C)(C)C3)c1 | 0% | -44* | 3% | -19%
OC(COCC1COc2ccccc2O1)CN1CCN(c2ccccc2)CC1 (configuration not stated) | -1% | 2 | 0% | 0%
CCc1ccc(Nc2nc3ccccc3nc2NS(=O)(=O)c2ccccc2)cc1 | / | / | -1% | 7%
c1ccc2n[nH]nc2c1 | 16µM* | / | -1% | -3%
CNc1nc(=O)n(C2CCCCC2)c(=O)n1C | / | / | -1%[201 µM] | 2%[201 µM]
Cc1ccc2ccc(C)[n+](CCCS(=O)(=O)[O-])c2c1 | 7.9µM* | 2 | -1% | 5%
Cc1[nH][nH]c(=O)c1C(c1c(C)[nH][nH]c1=O)c1cn(Cc2ccc(F)cc2)c2ccccc12 | -3% | -47* | 2% | ?
CCS(=O)(=O)N1CC(=O)N(c2ccc(Cl)cc2)C(C)(C(=O)NC2CCCCCC2)C1 (configuration not stated) | / | / | 18µM*[quencher] | -5%
CCn1c(SCC(=O)Nc2ccc(N3CCOCC3)cc2)nnc1-c1ccc(OC)cc1 | -3% | 3 | -3% | -1%
Cc1cc(O)c2c(c1O)C(=O)c1c(O)cc(C)c(O)c1C2=O | 2% | -4 | 11% | -6%
O=[N+]([O-])c1ccc(CSc2ncnc3c2ncn3[C@@H]2O[C@H](CO)[C@H](O)[C@H]2O)cc1 | 5% | / | -2% | 5%
O=S(=O)(Nc1ccc(-c2ccc(N3CCCCCC3)nn2)cc1)c1cccc(C(F)(F)F)c1 | / | / | 3162µM*[quencher] | -10%
CC(=O)c1cc(-c2ccccc2)n(CCC(=O)NC(C)c2ccccc2)c1C (configuration not stated) | / | / | 2% | 0%
CC(=O)NCCNc1nc(-c2ccc(N(C)C)cc2)nc2ccccc12 | -3% | -1 | -8% | 5%
NC(=O)c1ccc(-n2nnnc2SCC(=O)c2ccc(O)c(O)c2)cc1 | 13% | 8 | 50µM*[quencher] | ?
CC12CN3CC(C)(CN(C1)C3c1ccc3ccccc3c1O)C2=O (configuration not stated) | 8% | -48* | -3% | -5%
CC(=O)N1N=C(c2ccc(C)cc2)CC1c1cn(-c2ccccc2)nc1-c1cccs1 (configuration not stated) | / | / | 100µM*[quencher] | -7%
COc1cc2ccc(=O)oc2cc1OCC(O)C(C)(C)O (configuration not stated) | 5% | 1 | -1% | 4%
IC(I)I | 14µM* | / | -2%[201 µM] | -6%[201 µM]
Oc1ccc(/C=N/Nc2ccc(Cl)nn2)c(O)c1O | / | -38* | / | /
O=c1c(O)cc(C2Oc3cc(O)cc(O)c3CC2O)cc2c(C3Oc4cc(O)cc(O)c4CC3O)cc(O)c(O)c12 (configuration not stated) | -19% | -75* | 28µM*[quencher] | 1%
Cc1ccc(Cl)cc1N1CCN(C(=O)Cn2nc(C)n3c(cc4sccc43)c2=O)CC1 | / | / | 79µM*[quencher] | -9%
Cc1nc(-n2nc(C)c(Cc3ccccc3Cl)c2C)sc1C(=O)N1CCCCC1C (configuration not stated) | / | / | -4% | -9%
SMILES | GoLoco inh red | FBPA coupling cs | TR SRC2 fluor cs | TRb SRC2 PPI
CC(C)C(=O)Nc1ccc2nc(SCC(=O)N3CCc4ccccc43)sc2c1 | / | / | ? | 4%
Cc1nc(-n2nc(C)c(Cc3ccc(Cl)cc3)c2C)sc1C(=O)N1CCCCC1C (configuration not stated) | / | / | 17783µM*[quencher] | -22%
CC(C)NC(=O)c1ccccc1NS(=O)(=O)c1ccc(Br)s1 | / | 7 | / | /
CCc1ccc(N2CC(c3nnc(NC(=O)c4ccco4)s3)CC2=O)cc1 (configuration not stated) | / | / | 10% | -7%
COc1ccc(C2CC(=O)C3=C(C2)Nc2ccccc2N(C(=O)CCC(=O)O)C3c2ccc(F)cc2)cc1 (configuration not stated) | 5.6µM* | 12 | -5% | -2%
S=C(Nc1ccccc1)Nc1ccc2cn[nH]c2c1 | 8% | -39* | -9% | -7%
COc1cccc(C2=Nn3c(nnc3-c3ccccc3C)SC2)c1 | / | -32* | -3% | 2%
COc1ccccc1/C=N/Nc1cc(C)nc(N2CCOCC2)n1 | -1% | -1 | -3% | 15%
O=C(Nc1cccn(Cc2ccccc2)c1=O)NC1CCCCC1 | 2% | -9 | 1% | 2%

High-throughput results deposited in PubChem BioAssay by National Center for Advancing Translational Sciences (NCATS).
